The full data set covers some 8,800 targets. This sample favours those with a hit. About 0.5% of all pairs of compound and target were hits.
How the values were obtained:
Experiment in all cases: log2 fold change, soluble protein after heating vs DMSO (PISA); higher = thermal stabilisation; K562 lysate, 10 uM; active = over 0.2 and 3.5 SD of the protein, either way, in both replicates (recomputed)
lapatinib = compound: CS(=O)(=O)CCNCc1ccc(-c2ccc3ncnc(Nc4ccc(OCc5cccc(F)c5)c(Cl)c4)c3c2)o1 [lapatinib]
Summary of the method: (§1)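 The values are log-two fold changes in thermal stability compared with solvent controls and come from duplicates. They were obtained by TMTpro 16plex LC-MS/MS, with channel sums equalised, on the supernatant after 21,000xg for 90 min. That supernatant came from crude K562 extract at 1 mg/mL protein treated with 10 μM compound for 30 min, heated for 3 min across 48°C-58°C, pooled and brought to 0.5% NP-40 at 4°C.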

pictilisib = compound: CS(=O)(=O)N1CCN(Cc2cc3nc(-c4cccc5[nH]ncc45)nc(N4CCOCC4)c3s2)CC1 [pictilisib]
Summary of the method: as §1

crizotinib = compound: C[C@@H](Oc1cc(-c2cnn(C3CCNCC3)c2)cnc1N)c1c(Cl)ccc(F)c1Cl [crizotinib]
Summary of the method: as §1

[1] = compound: C[C@H](C1=CC=C(C=C1)C(=O)NC2=C3C=CNC3=NC=C2)N
Summary of the method: as §1

duvelisib = compound: C[C@H](Nc1ncnc2nc[nH]c12)c1cc2cccc(Cl)c2c(=O)n1-c1ccccc1 [duvelisib]
Summary of the method: as §1

gandotinib = compound: Cc1cc(Nc2cc(CN3CCOCC3)c3nc(C)c(Cc4ccc(Cl)cc4F)n3n2)n[nH]1 [gandotinib]
Summary of the method: as §1

tozasertib = compound: Cc1cc(Nc2cc(N3CCN(C)CC3)nc(Sc3ccc(NC(=O)C4CC4)cc3)n2)n[nH]1 [tozasertib]
Summary of the method: as §1

doramapimod = compound: Cc1ccc(-n2nc(C(C)(C)C)cc2NC(=O)Nc2ccc(OCCN3CCOCC3)c3ccccc23)cc1 [doramapimod]
Summary of the method: as §1

bafetinib = compound: Cc1ccc(NC(=O)c2ccc(CN3CC[C@H](N(C)C)C3)c(C(F)(F)F)c2)cc1Nc1nccc(-c2cncnc2)n1 [bafetinib]
Summary of the method: as §1

[2] = compound: Cc1cccc(CC(=O)N2CCc3c2ccc(-c2cn(C)c4ncnc(N)c24)c3F)n1
Summary of the method: as §1

Measured: log2 fold change

MYH11 isoform 2 (UniProt P35749)
active: [1] 0.279
inactive: lapatinib 0.075 | pictilisib -0.002 | crizotinib 0.054 | duvelisib 0.055 | gandotinib -0.004 | tozasertib 0.031 | doramapimod -0.044 | bafetinib 0.303 | [2] -0.018

NBN (UniProt O60934)
Chain of UniProt O60934 (O60934 whole entry, looked up): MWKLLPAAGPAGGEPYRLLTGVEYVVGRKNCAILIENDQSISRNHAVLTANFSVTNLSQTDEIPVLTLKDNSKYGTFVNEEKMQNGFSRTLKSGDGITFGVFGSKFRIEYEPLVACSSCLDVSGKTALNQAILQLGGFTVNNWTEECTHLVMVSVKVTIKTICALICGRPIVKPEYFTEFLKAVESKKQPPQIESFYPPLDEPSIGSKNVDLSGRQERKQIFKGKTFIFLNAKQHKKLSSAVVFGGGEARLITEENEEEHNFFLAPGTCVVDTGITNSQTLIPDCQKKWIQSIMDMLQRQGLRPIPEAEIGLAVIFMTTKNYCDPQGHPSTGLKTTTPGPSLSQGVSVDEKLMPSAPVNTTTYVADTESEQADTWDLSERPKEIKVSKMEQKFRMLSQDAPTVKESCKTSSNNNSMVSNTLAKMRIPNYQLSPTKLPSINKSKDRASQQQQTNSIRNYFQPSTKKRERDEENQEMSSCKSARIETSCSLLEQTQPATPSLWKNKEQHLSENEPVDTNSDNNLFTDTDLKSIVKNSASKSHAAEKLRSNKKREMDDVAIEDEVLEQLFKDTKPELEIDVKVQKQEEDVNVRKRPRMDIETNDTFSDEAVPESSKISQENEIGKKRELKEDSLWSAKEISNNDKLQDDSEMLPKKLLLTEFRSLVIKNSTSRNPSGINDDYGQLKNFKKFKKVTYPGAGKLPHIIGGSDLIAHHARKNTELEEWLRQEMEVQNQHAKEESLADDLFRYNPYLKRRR
inactive: lapatinib 0.008 | pictilisib -0.006 | crizotinib -0.028 | [1] 0.033 | duvelisib -0.006 | gandotinib -0.05 | tozasertib 0.032 | doramapimod 0.001 | bafetinib -0.016 | [2] -0.026

NUDT5 (UniProt Q9UKK9)
inactive: lapatinib 0.003 | pictilisib -0.036 | crizotinib 0.007 | duvelisib 0.051 | gandotinib 0.211 | tozasertib -0.018 | doramapimod -0.015 | bafetinib -0.016 | [2] 0.212
active: [1] -0.299

PARP14 (UniProt Q460N5)
inactive: lapatinib -0.018 | pictilisib -0.057 | crizotinib -0.154 | [1] 0.148 | duvelisib -0.13 | gandotinib -0.123 | tozasertib -0.013 | doramapimod -0.013 | bafetinib -0.081 | [2] 0

NACC1 (UniProt Q96RE7)
Chain of UniProt Q96RE7 (Q96RE7 whole entry, looked up): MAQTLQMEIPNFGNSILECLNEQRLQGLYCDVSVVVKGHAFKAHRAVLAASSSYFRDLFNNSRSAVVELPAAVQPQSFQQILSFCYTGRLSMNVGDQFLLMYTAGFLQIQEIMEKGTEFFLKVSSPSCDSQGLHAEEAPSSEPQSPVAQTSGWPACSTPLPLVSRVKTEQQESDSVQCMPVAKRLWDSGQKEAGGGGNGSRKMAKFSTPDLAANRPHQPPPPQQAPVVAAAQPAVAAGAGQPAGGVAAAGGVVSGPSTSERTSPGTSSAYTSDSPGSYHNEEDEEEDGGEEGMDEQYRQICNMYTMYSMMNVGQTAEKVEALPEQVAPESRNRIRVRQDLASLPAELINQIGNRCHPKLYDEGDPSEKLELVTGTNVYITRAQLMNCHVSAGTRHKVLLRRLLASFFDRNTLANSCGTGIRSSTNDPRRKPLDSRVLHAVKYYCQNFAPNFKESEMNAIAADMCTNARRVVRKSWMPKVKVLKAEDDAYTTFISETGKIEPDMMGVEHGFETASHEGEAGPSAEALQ
inactive: lapatinib -0.032 | pictilisib 0.034 | crizotinib 0.01 | [1] -0.066 | duvelisib -0.002 | gandotinib 0.006 | tozasertib -0.015 | doramapimod -0.011 | bafetinib -0.078 | [2] 0.044

NMRAL1 (UniProt Q9HBL8)
active: [1] 0.695
inactive: lapatinib -0.003 | pictilisib 0.105 | crizotinib -0.017 | duvelisib 0.08 | gandotinib -0.01 | tozasertib -0.051 | doramapimod 0.036 | bafetinib 0.005 | [2] 0.011

MTOR (UniProt P42345)
inactive: lapatinib -0.008 | pictilisib -0.016 | crizotinib -0.068 | [1] -0.042 | duvelisib 0.021 | gandotinib -0.079 | tozasertib 0.018 | doramapimod 0.055 | bafetinib -0.015 | [2] 0.053

MSI2 (UniProt Q96DH6)
active: doramapimod -0.23
inactive: lapatinib 0 | pictilisib -0.057 | crizotinib 0.036 | [1] 0.024 | duvelisib -0.052 | gandotinib -0.031 | tozasertib 0.01 | bafetinib -0.066 | [2] 0.07

NCAPD3 (UniProt P42695)
inactive: lapatinib -0.015 | pictilisib -0.009 | crizotinib -0.065 | [1] -0.013 | duvelisib -0.004 | gandotinib -0.099 | tozasertib -0.013 | doramapimod 0.02 | bafetinib -0.024 | [2] 0.047

NLRP2 (UniProt Q9NX02)
Chain of UniProt Q9NX02 (Q9NX02 whole entry, looked up): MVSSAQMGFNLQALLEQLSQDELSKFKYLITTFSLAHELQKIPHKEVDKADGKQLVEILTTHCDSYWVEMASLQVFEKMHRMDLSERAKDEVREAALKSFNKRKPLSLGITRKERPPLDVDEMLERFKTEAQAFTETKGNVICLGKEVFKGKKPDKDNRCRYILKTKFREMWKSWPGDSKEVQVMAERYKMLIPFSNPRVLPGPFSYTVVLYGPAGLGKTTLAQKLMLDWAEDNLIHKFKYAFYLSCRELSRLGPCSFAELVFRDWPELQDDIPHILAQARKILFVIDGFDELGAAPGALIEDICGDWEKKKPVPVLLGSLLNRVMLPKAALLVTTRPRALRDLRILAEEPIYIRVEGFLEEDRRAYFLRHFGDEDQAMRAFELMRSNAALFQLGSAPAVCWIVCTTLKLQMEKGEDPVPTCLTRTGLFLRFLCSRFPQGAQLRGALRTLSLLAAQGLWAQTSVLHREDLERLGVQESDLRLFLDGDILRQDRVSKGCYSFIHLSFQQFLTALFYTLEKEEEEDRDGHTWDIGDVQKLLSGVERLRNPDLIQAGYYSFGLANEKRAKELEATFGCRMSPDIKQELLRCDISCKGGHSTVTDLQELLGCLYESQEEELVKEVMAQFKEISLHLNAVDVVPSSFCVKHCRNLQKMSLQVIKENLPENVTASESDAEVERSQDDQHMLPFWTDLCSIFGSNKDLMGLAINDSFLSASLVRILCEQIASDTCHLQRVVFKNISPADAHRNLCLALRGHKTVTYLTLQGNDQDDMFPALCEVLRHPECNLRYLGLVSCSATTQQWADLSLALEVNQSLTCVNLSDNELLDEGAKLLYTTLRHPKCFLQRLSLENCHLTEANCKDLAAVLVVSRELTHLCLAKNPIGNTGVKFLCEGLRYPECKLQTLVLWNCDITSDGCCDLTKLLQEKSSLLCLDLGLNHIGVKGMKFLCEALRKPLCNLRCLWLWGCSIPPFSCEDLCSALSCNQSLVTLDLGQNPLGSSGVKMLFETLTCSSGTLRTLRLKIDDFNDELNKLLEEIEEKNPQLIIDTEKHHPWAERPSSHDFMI
inactive: lapatinib 0.004 | pictilisib -0.025 | crizotinib -0.029 | [1] 0.091 | duvelisib 0.005 | gandotinib -0.049 | tozasertib 0.005 | doramapimod 0.051 | bafetinib -0.023 | [2] -0.018

NTMT1 (UniProt Q9BV86)
inactive: lapatinib -0.008 | pictilisib -0.008 | crizotinib -0.009 | [1] 0.079 | duvelisib -0.026 | gandotinib -0.113 | tozasertib -0.041 | doramapimod 0.025 | bafetinib 0.025 | [2] -0.045

OSGEP (UniProt Q9NPF4)
inactive: lapatinib -0.011 | pictilisib -0.025 | crizotinib -0.006 | [1] -0.07 | duvelisib -0.037 | gandotinib -0.024 | tozasertib 0.043 | doramapimod -0.035 | bafetinib -0.008 | [2] 0.033

NUP133 (UniProt Q8WUM0)
inactive: lapatinib -0.007 | pictilisib -0.01 | crizotinib -0.093 | [1] -0.075 | duvelisib -0.01 | tozasertib 0.042 | doramapimod 0.061 | bafetinib -0.074 | [2] 0.218
active: gandotinib 0.251

OSBPL3 isoform 2 (UniProt Q9H4L5)
inactive: lapatinib 0.073 | pictilisib -0.039 | crizotinib 0.014 | [1] -0.045 | duvelisib 0.03 | gandotinib -0.052 | tozasertib -0.005 | doramapimod 0.107 | bafetinib 0.269 | [2] 0.035

NCAPG2 (UniProt Q86XI2)
Chain of UniProt Q86XI2 (Q86XI2 whole entry, looked up): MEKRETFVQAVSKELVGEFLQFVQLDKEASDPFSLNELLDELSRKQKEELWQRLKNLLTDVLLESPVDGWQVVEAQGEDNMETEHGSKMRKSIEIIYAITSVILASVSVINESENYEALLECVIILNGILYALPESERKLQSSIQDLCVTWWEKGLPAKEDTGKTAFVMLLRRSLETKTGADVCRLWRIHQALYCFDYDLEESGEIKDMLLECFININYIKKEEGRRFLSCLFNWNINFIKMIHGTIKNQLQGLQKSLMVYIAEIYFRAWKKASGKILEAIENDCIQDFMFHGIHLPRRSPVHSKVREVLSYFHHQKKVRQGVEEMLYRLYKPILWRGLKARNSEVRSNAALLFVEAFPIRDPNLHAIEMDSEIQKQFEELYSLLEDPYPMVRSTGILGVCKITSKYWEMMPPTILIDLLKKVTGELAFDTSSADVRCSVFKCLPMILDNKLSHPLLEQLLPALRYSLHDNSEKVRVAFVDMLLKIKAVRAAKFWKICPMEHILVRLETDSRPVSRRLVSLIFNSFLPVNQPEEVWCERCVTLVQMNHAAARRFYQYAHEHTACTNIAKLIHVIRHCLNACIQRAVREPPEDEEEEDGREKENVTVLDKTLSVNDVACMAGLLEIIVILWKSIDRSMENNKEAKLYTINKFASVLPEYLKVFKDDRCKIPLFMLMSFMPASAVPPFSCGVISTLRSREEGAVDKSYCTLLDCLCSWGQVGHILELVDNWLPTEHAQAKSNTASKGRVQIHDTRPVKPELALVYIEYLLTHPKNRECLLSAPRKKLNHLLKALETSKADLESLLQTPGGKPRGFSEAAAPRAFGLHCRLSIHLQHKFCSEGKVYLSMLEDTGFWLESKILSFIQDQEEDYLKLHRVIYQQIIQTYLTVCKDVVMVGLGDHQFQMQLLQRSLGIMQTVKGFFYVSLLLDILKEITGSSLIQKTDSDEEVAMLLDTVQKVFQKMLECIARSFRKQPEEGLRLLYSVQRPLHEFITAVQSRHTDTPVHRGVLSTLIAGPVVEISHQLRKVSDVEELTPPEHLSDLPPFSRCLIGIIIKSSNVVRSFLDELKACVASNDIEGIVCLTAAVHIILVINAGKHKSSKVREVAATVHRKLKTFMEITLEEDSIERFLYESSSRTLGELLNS
inactive: lapatinib -0.062 | pictilisib -0.006 | crizotinib -0.048 | [1] -0.108 | duvelisib -0.052 | gandotinib -0.011 | tozasertib 0.023 | doramapimod 0.062 | bafetinib -0.074 | [2] 0.143

OSBP (UniProt P22059)
inactive: lapatinib -0.101 | pictilisib -0.046 | crizotinib 0.007 | [1] 0 | duvelisib 0.037 | gandotinib -0.072 | tozasertib -0.015 | doramapimod -0.028 | bafetinib -0.093 | [2] 0.03

MRPS31 (UniProt Q92665)
inactive: lapatinib 0.012 | pictilisib 0.012 | crizotinib -0.02 | [1] -0.002 | duvelisib -0.015 | gandotinib -0.006 | tozasertib 0.033 | doramapimod 0.047 | bafetinib -0.009 | [2] 0.051

NIPSNAP3A (UniProt Q9UFN0)
Chain of UniProt Q9UFN0 (Q9UFN0 whole entry, looked up): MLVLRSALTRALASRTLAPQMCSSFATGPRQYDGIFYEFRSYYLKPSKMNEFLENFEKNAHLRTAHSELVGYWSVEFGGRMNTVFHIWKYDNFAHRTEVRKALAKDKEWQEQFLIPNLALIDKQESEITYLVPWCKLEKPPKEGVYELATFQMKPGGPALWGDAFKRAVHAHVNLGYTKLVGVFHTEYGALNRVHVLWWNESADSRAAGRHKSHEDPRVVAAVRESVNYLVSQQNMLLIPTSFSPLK
inactive: lapatinib -0.007 | pictilisib -0.031 | crizotinib 0.021 | duvelisib 0.03 | gandotinib -0.197 | tozasertib -0.011 | doramapimod -0.029 | bafetinib 0.061
active: [1] 0.466 | [2] -0.276

PAFAH1B3 (UniProt Q15102)
inactive: lapatinib -0.034 | pictilisib -0.024 | crizotinib -0.01 | [1] -0.016 | duvelisib -0.024 | gandotinib -0.001 | tozasertib 0.054 | doramapimod 0 | bafetinib 0.048 | [2] -0.001

NSL1 (UniProt Q96IY1)
inactive: lapatinib -0.003 | pictilisib -0.032 | crizotinib 0.051 | [1] 0.001 | duvelisib -0.033 | gandotinib 0.094 | tozasertib -0.01 | doramapimod -0.047 | bafetinib 0.034 | [2] 0.006

NCAPD2 (UniProt Q15021)
inactive: lapatinib -0.033 | pictilisib 0.001 | crizotinib -0.049 | [1] -0.003 | duvelisib 0.014 | gandotinib -0.115 | tozasertib -0.006 | doramapimod 0.011 | bafetinib -0.036 | [2] 0.029

NPM3 (UniProt O75607)
Chain of UniProt O75607 (O75607 whole entry, looked up): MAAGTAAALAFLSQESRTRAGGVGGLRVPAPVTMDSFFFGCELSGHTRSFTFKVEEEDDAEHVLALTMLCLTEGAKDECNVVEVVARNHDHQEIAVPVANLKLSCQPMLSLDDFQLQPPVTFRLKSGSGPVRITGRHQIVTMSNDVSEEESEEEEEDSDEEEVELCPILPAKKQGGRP
inactive: lapatinib 0.087 | pictilisib 0.053 | crizotinib -0.02 | [1] -0.201 | duvelisib 0.014 | gandotinib 0.068 | tozasertib -0.036 | doramapimod 0.027 | bafetinib 0.04 | [2] 0.164

PAK1 (UniProt Q13153)
Chain of UniProt Q13153 (Q13153 whole entry, looked up): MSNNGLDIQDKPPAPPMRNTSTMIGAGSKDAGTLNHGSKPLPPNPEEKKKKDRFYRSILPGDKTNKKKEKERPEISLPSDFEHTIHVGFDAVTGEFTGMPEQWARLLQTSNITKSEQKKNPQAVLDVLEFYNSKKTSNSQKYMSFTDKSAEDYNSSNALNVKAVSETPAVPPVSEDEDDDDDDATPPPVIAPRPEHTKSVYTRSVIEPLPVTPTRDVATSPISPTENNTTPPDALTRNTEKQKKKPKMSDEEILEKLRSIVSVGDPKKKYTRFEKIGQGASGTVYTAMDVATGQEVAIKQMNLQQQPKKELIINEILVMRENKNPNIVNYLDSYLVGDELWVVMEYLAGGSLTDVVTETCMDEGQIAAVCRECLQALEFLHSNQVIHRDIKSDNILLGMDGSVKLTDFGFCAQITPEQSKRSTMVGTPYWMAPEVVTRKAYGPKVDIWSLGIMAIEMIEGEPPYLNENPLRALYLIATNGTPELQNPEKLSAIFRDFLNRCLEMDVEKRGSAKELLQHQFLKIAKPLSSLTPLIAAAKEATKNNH
inactive: lapatinib -0.037 | pictilisib -0.034 | crizotinib 0.019 | [1] -0.117 | duvelisib 0.044 | gandotinib -0.011 | tozasertib -0.02 | doramapimod -0.035 | bafetinib 0.002 | [2] -0.005

NFKBIB (UniProt Q15653)
inactive: lapatinib 0.093 | pictilisib -0.011 | crizotinib -0.055 | duvelisib 0.004 | gandotinib 0.095 | tozasertib -0.024 | doramapimod 0.024 | bafetinib -0.049 | [2] 0.127
active: [1] -0.36

N6AMT1 (UniProt Q9Y5N5)
Chain of UniProt Q9Y5N5 (Q9Y5N5 whole entry, looked up, one chain of several): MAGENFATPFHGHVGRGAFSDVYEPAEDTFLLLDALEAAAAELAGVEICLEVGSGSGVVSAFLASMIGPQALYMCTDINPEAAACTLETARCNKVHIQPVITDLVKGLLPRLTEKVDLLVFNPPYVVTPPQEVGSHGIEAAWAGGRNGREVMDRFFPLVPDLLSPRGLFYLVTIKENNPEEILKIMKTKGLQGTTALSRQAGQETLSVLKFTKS
inactive: lapatinib -0.018 | pictilisib -0.038 | crizotinib -0.02 | duvelisib -0.017 | gandotinib -0.033 | tozasertib 0.008 | doramapimod 0.014 | bafetinib -0.109 | [2] -0.098
active: [1] 0.34

OPA1 isoform 2 (UniProt O60313)
active: gandotinib -0.248
inactive: lapatinib -0.017 | pictilisib 0.002 | crizotinib -0.096 | [1] -0.013 | duvelisib -0.002 | tozasertib 0.03 | doramapimod 0.023 | bafetinib -0.073 | [2] 0.048

NDUFAF5 (UniProt Q5TEU4)
inactive: lapatinib 0.002 | pictilisib -0.02 | crizotinib -0.044 | [1] -0.212 | gandotinib 0.026 | tozasertib 0.068 | doramapimod 0.129 | bafetinib -0.019 | [2] -0.061
active: duvelisib -0.286

MTA3 (UniProt Q9BTC8)
inactive: lapatinib 0.006 | pictilisib 0.026 | crizotinib -0.058 | [1] -0.022 | duvelisib 0.001 | gandotinib -0.013 | tozasertib -0.008 | doramapimod 0.002 | bafetinib -0.048 | [2] 0.051

OGFOD2 (UniProt Q6N063)
Chain of UniProt Q6N063 (Q6N063 whole entry, looked up): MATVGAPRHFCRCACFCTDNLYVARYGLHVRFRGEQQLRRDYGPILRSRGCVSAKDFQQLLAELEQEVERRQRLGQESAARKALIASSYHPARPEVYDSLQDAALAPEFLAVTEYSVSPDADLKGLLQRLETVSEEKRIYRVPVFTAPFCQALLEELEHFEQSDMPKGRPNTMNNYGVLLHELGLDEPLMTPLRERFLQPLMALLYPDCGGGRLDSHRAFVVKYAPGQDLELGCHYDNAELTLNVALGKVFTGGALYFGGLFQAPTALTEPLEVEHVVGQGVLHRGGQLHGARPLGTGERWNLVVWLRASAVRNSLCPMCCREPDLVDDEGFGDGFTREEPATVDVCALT
inactive: lapatinib 0.034 | pictilisib -0.031 | crizotinib -0.017 | [1] -0.029 | duvelisib 0.045 | gandotinib -0.016 | tozasertib 0.019 | doramapimod -0.013 | bafetinib -0.09 | [2] 0.032

PARD3 (UniProt Q8TEW0)
inactive: lapatinib -0.143 | pictilisib -0.155 | crizotinib -0.096 | [1] 0.014 | duvelisib -0.102 | gandotinib 0.122 | tozasertib 0.064 | doramapimod -0.058 | bafetinib -0.054 | [2] 0.069
